Measured values from ChEMBL document CHEMBL3433997, “St. Jude Leishmania screening dataset” (2016).

Target: Glucose transporter (Leishmania mexicana) (UniProt O61059)
Experiment: ST_JUDE_LEISH: Cytotoxicity at 2uM final concentration against transgenic Leishmania Mexicana promastigotes LmGT2 that are glucose transport deficient and complemented with the L. Mexicana glucose transporter 2. Activity is measured by DNA content using SYBR green in vitro
Format: functional

Row | SMILES | inhibition [%]
1 | Cc1ccc2c(Cl)c(C(=O)N3CCCc4ccccc43)sc2c1 | 3.16
2 | C[C@@H](COc1ccccc1)NCC(O)c1ccc([N+](=O)[O-])c(OCc2ccccc2)c1 (stereo not given in full) | 0.1
3 | CCN(CC)CCCOC(=O)c1ccc2c(c1)-c1ccc(C(=O)OCCCN(CC)CC)c3cccc-2c13 | 4.24
4 | CS(=O)(=O)NCCCNCc1ccc(-c2ccc(-c3nc4cc(F)ccc4[nH]3)cc2)cc1 | 4.63
5 | O=C(Nc1ccccc1)N(Cc1ccc(-c2ccc(CNC3CCCC3)cc2)cc1)C1CCN(Cc2ccccc2)CC1 | 2.32
6 | Cc1noc(C)c1-c1cccc(CNCc2cccc(-c3ccc(-c4nc5cc(C(F)(F)F)ccc5[nH]4)s3)c2)c1 | 5.87
7 | CCCNCc1ccc(-c2ccc(CN(Cc3ccc4c(c3)OCO4)C(=O)[C@H]3CCCO3)cc2)nc1 | 8.76
8 | CN(C)Cc1c(O)ccc2[nH]c(-c3cccc(F)c3)nc12 | 0.64
9 | CCn1c(-c2nonc2N)nc2cnc(Oc3cccc(NC(=O)c4ccc(OCCN5CCCCC5)cc4)c3)cc21 | 13.7
10 | CCN(CC)CCN(Cc1ccc(-c2ccc(C(F)(F)F)cc2)cc1)C(=O)Cn1c(CCc2cccc(F)c2F)nc(=O)c2cc(F)ccc21 | 4.5
11 | CCOc1cc(-c2nnc3[nH]c(=O)n(C)c(=O)c3n2)ccc1OC(C)C | -1.04
12 | CCCCN(CCCC)/C(=N/c1cccc(Cl)c1Cl)Nc1ccc(C#N)cc1O | -4.06
13 | O=C(CNc1ccncc1)c1c[nH]c2ccccc12 | 0.74
14 | COc1ccc2nccc(N3CCC(NCCNCc4ccc5c(n4)NC(=O)CS5)C3)c2n1 (stereo not given) | 4.55
15 | O=c1c2ccccc2[nH]c2nc3ccccc3c(Nc3ccccc3)c12 | 8.59
16 | CN(C)CCCOc1ccc(CN2CC[C@H](NC(=O)c3ccc(Cl)c(Cl)c3)C2)cc1Br | 0.53
17 | Cc1c(CCc2cccc(F)c2F)[nH]c2ccccc2c1=O | 0.83
18 | CCc1nonc1NC(=O)c1oc2c(C)c(C)ccc2c1C | 7.88
19 | CC(C)c1cccc(OCC2CCN(c3ncc(C(=O)Nc4ccccc4)cc3Cl)CC2)c1 | -2.66
20 | C=CCOC(=O)N1CCC(CNCc2cccc(-c3ccc(-c4nc5cccc(C)c5[nH]4)s3)c2)C1 (stereo not given) | -0.89
21 | O=[N+]([O-])c1ccc(Nc2nc(N/N=C/c3ccc(-c4ccc([N+](=O)[O-])cc4)o3)nc(Nc3ccccc3)n2)cc1 | -5.8
22 | CCCNCc1ccc(-c2ccc(CN(Cc3cccs3)C(=O)C3CCN(C)CC3)cc2)nc1 | -0.89
23 | O=C(Nc1cccc(CN2CCN(C(=O)c3ccccc3)CC2)c1)c1ccco1 | 7.1
24 | CC(=O)Oc1c(C2CCN(CCCCNC(=O)c3ccc(-c4ccc(C#N)cc4)cc3)CC2)ccc2c1CCCC2 | 1.58
25 | COc1ccc2nccc(N3CCC(SCCNCc4ccc5c(n4)NC(=O)CO5)C3)c2n1 (stereo not given) | 2.08
